Experimental findings from PubChem BioAssay are described below.

The test system of test [1] is Human papillomavirus type 1a protein E7 (residues 44-93). The test can be described thus: small molecules binding HPV E7 44-93 – biochemical, small-molecule microarray, residues 44-93, 635 nm fluorescence, primary screen (AID 1108).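 Note: E7 fragment applied at 1 µg/mL in TBST for 1 h at 4 C; score combines spot fluorescence with its signal to noise ratio.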 Conditions: fluorescence 635 nm, higher = more signal.
Test [2] in a line: hepatitis C replication reporter changes, two-sided – Huh7 cells, luciferase reporter, HCV replication inhibitor project, primary screen (AID 1109).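 Note: huh7 hepatoma cells harbouring a luciferase neomycin HCV replicon reporter; luciferase luminescence as measure of HCV replicon replication; test concentration not given here.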 The note with it: Huh7 HCV replicon luciferase reporter, 48 h; higher = more signal.
Test [3] addresses Left-right determination factor 2 (Homo sapiens) (UniProt O00292). The test can be described thus: small molecules binding LEFTY2 protein – biochemical, small-molecule microarray, 635 nm fluorescence scan, primary screen (AID 1110). Conditions: higher = more signal.
For test [4], the target named is Calmodulin-1 (Homo sapiens) (UniProt P0DP23). Put plainly: small molecules binding calmodulin-1 with EGTA – biochemical, small-molecule microarray, Cy5-labelled CALM1, profiling panel (AID 1111).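 Note: labelled calmodulin applied in Tris saline Tween buffer holding calcium plus EGTA and DTT.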 Conditions: Cy5-CALM1 binding fluorescence, higher = more signal.
Test [5] has the same target. Put plainly: small molecules binding Ca-loaded calmodulin-1 – biochemical, small-molecule microarray, Cy5-labelled CALM1, plus calcium, artefact control for SMM control-protein annotation, profiling panel (AID 1112).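 Note: score merges spot fluorescence with signal to noise from triplicate slides.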 Conditions: Cy5-CALM1 binding fluorescence, higher = more signal.
The nature of test [6]: probe aWnt5a binding to arrayed compounds – biochemical, biotinylated probe, 635/667 nm fluorescence, primary screen (AID 1113).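 Note: score merges 667 nm fluorescence intensity with signal-to-noise per printed feature.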 The note with it: small-molecule microarray, higher = more signal.
The nature of test [7]: probe aShh binding to arrayed compounds – biochemical, biotinylated probe, 635/667 nm fluorescence, primary screen (AID 1114).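 Note: probe is biotin-labelled aShh protein from a stem cell growth factor screen; measures binding of labelled protein to compounds printed on the slide; score merges feature fluorescence at 667 nm with signal-to-noise.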 The note with it: small-molecule microarray, higher = more signal.
A short description of test [8]: probe aNog binding to arrayed compounds – biochemical, biotinylated probe, 635/667 nm fluorescence, primary screen (AID 1115).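 Note: probe is biotinylated aNog protein used at 0.15 µg/mL for 1 h at 4 C; z-score combines 667 nm fluorescence of each spot with its signal to noise.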 Conditions: small-molecule microarray, higher = more signal.
Test [9] concerns the target Torsin-1A-interacting protein 1 (Homo sapiens) (UniProt Q5JTV8). The test can be described thus: compound microarray binding of lysate hLAP1 – cell lysate, small-molecule microarray, COS7 lysate, 635/667 nm fluorescence, primary screen (AID 1116). Conditions: 635 nm fluorescence, higher = more signal.
Test [10] has as its target Alpha-bungarotoxin (Bungarus multicinctus) (UniProt P60615). Put plainly: compounds binding labelled alpha-BTX control protein – biochemical, small-molecule microarray, Alexa647 label, 635/667 nm fluorescence, artefact control for SMM control protein annotation, profiling panel (AID 1117). Conditions: alpha-BTX-A647 binding fluorescence, higher = more signal.

Sequence of Torsin-1A-interacting protein 1 (Homo sapiens) (Q5JTV8 whole entry, looked up): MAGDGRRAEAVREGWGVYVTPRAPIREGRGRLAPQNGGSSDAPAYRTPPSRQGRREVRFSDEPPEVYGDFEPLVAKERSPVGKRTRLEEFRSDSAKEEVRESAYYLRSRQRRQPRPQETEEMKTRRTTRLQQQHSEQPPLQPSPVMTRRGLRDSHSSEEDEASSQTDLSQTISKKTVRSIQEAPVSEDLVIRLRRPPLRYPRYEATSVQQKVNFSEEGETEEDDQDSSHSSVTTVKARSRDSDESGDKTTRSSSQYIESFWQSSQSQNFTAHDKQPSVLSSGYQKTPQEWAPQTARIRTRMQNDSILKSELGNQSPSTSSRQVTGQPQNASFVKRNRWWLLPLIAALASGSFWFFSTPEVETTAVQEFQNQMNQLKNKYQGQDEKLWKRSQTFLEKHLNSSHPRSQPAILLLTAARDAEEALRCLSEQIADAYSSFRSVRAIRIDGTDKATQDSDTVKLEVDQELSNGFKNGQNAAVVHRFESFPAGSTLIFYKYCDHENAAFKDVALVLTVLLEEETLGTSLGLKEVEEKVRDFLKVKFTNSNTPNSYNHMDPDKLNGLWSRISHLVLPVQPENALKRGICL
Sequence of Alpha-bungarotoxin (Bungarus multicinctus) (P60615 whole entry, looked up): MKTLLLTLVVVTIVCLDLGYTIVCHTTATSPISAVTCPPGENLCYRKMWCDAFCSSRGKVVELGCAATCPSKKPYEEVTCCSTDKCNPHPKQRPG
Sequence of Left-right determination factor 2 (Homo sapiens) (O00292 whole entry, looked up): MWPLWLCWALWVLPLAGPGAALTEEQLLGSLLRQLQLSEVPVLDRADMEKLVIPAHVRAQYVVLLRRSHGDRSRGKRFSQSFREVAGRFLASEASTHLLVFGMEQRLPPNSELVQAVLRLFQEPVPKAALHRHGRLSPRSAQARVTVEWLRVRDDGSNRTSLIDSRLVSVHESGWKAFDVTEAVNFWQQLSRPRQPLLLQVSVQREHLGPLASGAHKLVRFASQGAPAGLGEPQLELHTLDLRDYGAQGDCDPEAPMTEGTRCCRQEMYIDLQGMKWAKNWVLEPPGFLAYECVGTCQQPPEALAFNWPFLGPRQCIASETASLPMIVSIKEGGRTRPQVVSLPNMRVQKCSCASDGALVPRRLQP

As to `CN(C)CCCNC(=O)[C@@]1(Cc2ccccc2I)c2ccccc2C(=O)N(Cc2ccccc2)[C@H]1c1ccc(CO)cc1`, the composite z-score in [1] was 1.41; in test [3] it was 0.189; in test [4], -0.489; in [5] it was -0.636; in [6], 0.22; in test [7], -0.32. Also, the composite z-score in [8] came to 0.84; in [9], 1.21; in [10], 0.542. In test [2], the z-score is -3.36.

Regarding `C=C(CCCC)C(=O)CC[C@H](OC(C)=O)c1ccccc1OCCO`, the composite z-score in [1] is -0.0354; in test [3] it was 0.549; in test [4], -0.592; in [5] it was -1.13; in [6], -0.0182; in [7], 0.0121. The composite z-score in test [8] is -0.234; in [9], 0.173; in test [10], -0.106. This compound gave a z-score in [2] of -3.4.

Turning to `C#CCN([C@H](/C=C/C1CC1)[C@@H](O)Cc1ccccc1)[C@@H](Cc1ccccc1)C(=O)OC`, the composite z-score in test [1] is -0.197; in [3], 0.0052; in [4] it was -0.752; in [5], -0.861; in test [6], -0.124; in test [7], 0.0639. Further, the composite z-score in test [8] was -0.33; in test [9], -0.188; in [10] it was -0.0484. This compound displayed a z-score in test [2] of -2.64.

As for `CN(C)C(=O)[C@]1(Cc2ccccc2)N=C(c2ccc(OCCCO)cc2)O[C@@H]1c1ccccc1`, the composite z-score is 1.49 in test [1]; -0.0054 in test [3]; 1.25 in [4]; 0.529 in [5]; 0.0317 in [6]; -0.214 in test [7]. Besides, the values for the composite z-score in test [8], in test [9] and in [10] were 1.43, 1.8 and 0.917, respectively. Also, the z-score in test [2] is -1.88.

Regarding `COC(=O)[C@@]1(Cc2ccc(F)cc2)[C@H]2c3cc(C(=O)N(C)C)n(CCO)c3C[C@H]2CN1C(=O)c1ccccc1`, the composite z-score in test [1] was -0.0095; in test [3], -0.388; in test [4], 0.987; in test [5] it was 0.322; in test [6] it was -0.0271; in test [7], 0.494. Moreover, the results for the composite z-score in test [8], in test [9] and in test [10] were 1.33, 1.47 and -0.148, respectively. For the same compound, the z-score in [2] is -0.896.

For `CC(C)CNC(=O)[C@@H]1c2ccccc2C(=O)N(Cc2ccccc2Cl)[C@H]1c1ccc(CO)cc1`, the composite z-score was 1.07 in test [1]; -1.09 in test [3]; 0.0642 in test [4]; -0.116 in test [5]; -0.244 in [6]; -0.0813 in test [7]. Further, the composite z-score is -0.0769 in test [8], 1.69 in test [9] and -1.39 in test [10]. In test [2], the z-score was -0.249.

Take `COCCCN1C(=O)[C@@]2(Cc3ccccc31)c1ccccc1C(=O)N(Cc1ccccc1OC)[C@H]2c1ccc(CO)cc1`: the composite z-score in test [1] was -0.739; in [3], -0.283; in test [4], 0.0145; in test [5], -0.0984; in [6] it was 0.0759; in test [7], -0.138. For the same compound, the composite z-score in [8] is 0.417; in test [9], 0.145; in test [10], 0.212. Further, the z-score in test [2] was -0.185.

For `C=CCN1C(=O)[C@]2(O[C@H](CCn3cc([C@H](O)c4ccccc4)nn3)[C@@H]([Si](C)(C)c3ccc(OC)cc3)[C@@H]2C)c2cc(N3C(=O)c4cccc5cccc3c45)ccc21`, the composite z-score was 0.87 in test [1]; -0.744 in test [3]; 0.313 in test [4]; -0.58 in test [5]; -0.156 in test [6]; -0.0769 in test [7]. Further, the composite z-score in test [8] was -0.0809; in test [9], 0.404; in test [10], 1.39. For the same compound, the z-score in [2] was -4.4.

Regarding `NC(=O)[C@@]1(CCS(=O)(=O)c2ccccc2)COC(c2ccc(OCCCO)cc2)=N1`, the composite z-score in [1] is -0.244; in test [3], -0.323; in [4], 1.12; in test [5], 0.549; in [6] it was -0.0495; in test [7], 0.138. Moreover, the values for the composite z-score in test [8], in test [9] and in test [10] were -0.359, 0.512 and 0.768, respectively. This compound also had a z-score in [2] of -0.806.

On to `Cc1ccc(S[C@]2(C(=O)NCCN3CCOCC3)CC(=O)N(C3CCCCC3)[C@@H]2c2ccc(CO)cc2I)cc1`, for which the composite z-score in test [1] was determined as 1.46; in test [3], 0.134; in test [4], 0.562; in [5], 0.326; in test [6], 0.0214; in test [7], 0.23. In addition, the composite z-score in test [8] is -0.0098; in test [9], 1.37; in [10] it was 1.23. Moreover, the z-score in test [2] was -3.05.

`COCCOC(=O)N1C(=O)[C@@]2(c3cc(C#CCC(C(=O)OC)C(=O)OC)ccc31)[C@H](C(=O)N1CCc3cc(OC)c(OC)cc3C1)[C@H]1C(=O)O[C@H](c3ccccc3)[C@H](c3ccccc3)N1[C@@H]2c1ccc(O)cc1`: the composite z-score in test [1] is 1.4; in [3], 1.17; in test [4] it was 0.442; in test [5], -0.406; in test [6], 0.0718; in [7], 0.0326. The composite z-score is -0.537 in test [8], 0.965 in [9] and 0.906 in [10]. In addition, the z-score in [2] is -0.649.

Regarding `CC(C)C[C@@H]1NC(=O)[C@@H]2C[C@H](C(=O)NCCCC[N+](C)(C)C)[C@H](c3ccc(O)cc3)N2C1=O`, the composite z-score is 0.39 in test [1]; 1.05 in test [3]; -0.928 in test [4]; -0.768 in [5]; 0.0031 in [6]; 0.199 in test [7]. Further, the values for the composite z-score in [8], in [9] and in test [10] were 0.114, 1.24 and 0.789, respectively. For the same compound, the z-score in [2] was -0.996.

With `COCCOC(=O)N1C(=O)[C@@]2(c3cc(C#CC4=CCCCC4)ccc31)[C@H](c1ccc(OCCO)cc1)N1[C@H](c3ccccc3)[C@H](c3ccccc3)OC(=O)[C@H]1[C@@H]2C(=O)N1CCCCCCC1`, the composite z-score in [1] was 0.67; in test [3] it was 0.853; in test [4] it was 0.643; in test [5] it was 0.758; in [6], 0.267; in test [7], 1.44. Moreover, the results for the composite z-score in test [8], in [9] and in test [10] were 1.33, 1.91 and 1.9, respectively. In test [2], this compound yielded a z-score of -1.13.

`COc1ccc([Si](C)(C)[C@H]2[C@H](CCO)O[C@@]3(C(=O)N(Cc4ccccc4)c4ccc(N(C=O)c5ccccc5)cc43)[C@@H]2C)cc1`: the composite z-score was 1.21 in test [1]; 0.274 in test [3]; 1.1 in test [4]; 0.444 in test [5]; -0.0512 in [6]; -0.0769 in test [7]. For the same compound, the figures for the composite z-score in [8], in [9] and in test [10] were -0.352, 0.431 and 0.0701, respectively. The compound also returned a z-score in test [2] of -4.6.

As for `COC(=O)[C@H](Cc1ccc(O)cc1)N1CC2=CCCC=C[C@@H]2[C@H]1[C@H](O)Cc1ccccc1`, the composite z-score in test [1] is -0.615; in test [3] it was 0.45; in test [4] it was -0.197; in test [5] it was -0.757; in test [6], -0.157; in test [7], -0.138. Also, the values for the composite z-score in test [8], in test [9] and in test [10] were -0.292, 0.0548 and 0.0212, respectively. In test [2], this compound gave a z-score of -0.798.

Take `COc1ccc(C#Cc2ccc3c(c2)[C@]2(C(=O)N3)[C@H](c3ccc(OCCO)cc3)N3[C@H](c4ccccc4)[C@H](c4ccccc4)OC(=O)[C@H]3[C@@H]2C(=O)O)cc1`: the composite z-score in test [1] is 1.46; in [3], 0.362; in [4], -0.17; in test [5], -0.893; in test [6], -0.0028; in test [7] it was -0.0999. The composite z-score in [8] is 1.81; in test [9], 0.523; in test [10], 0.485. The compound further registered a z-score in test [2] of -1.3.

Regarding `C=C(CCCC)/C(=C/C[C@H](OC(C)=O)c1cccc(OCCO)c1)c1cc(C(=O)OC)ccc1OC`, the composite z-score is -0.323 in test [1]; -0.277 in [3]; -0.343 in [4]; -1.12 in test [5]; -0.0721 in test [6]; 0.0062 in [7]. Also, the composite z-score is 0.257 in [8], 0.455 in [9] and -0.0712 in test [10]. In addition, the z-score in test [2] is -1.95.
